Bioassay records as filed in PubChem BioAssay.
MARV entry inh – Marburg virus entry inhibition | AID 540276 | Marburg virus pseudotyped entry inhibition, cell reporter | Potency, µM (titrated, usually from 37.8 µM), without a hit: at the highest dose activity change, negative = inhibition, hits mostly inhibitors | 300,000 compounds, 1.8% hits; calls by dose curve; tested in HEK293 cells; further: potency means the concentration at half of the fitted maximal effect
LASV entry inh – inhibitors of Lassa virus binding or cell entry; Potency, µM (titrated, usually from 37.9 µM), for inactives: at the top dose activity change, negative = inhibition, most hits filed as inhibitors; Lassa virus pseudotype entry inhibition, cell reporter; 300,000 compounds, 1.2% hits; calls by dose curve; tested in HEK293 cells; further: potency means the concentration at half of the fitted maximal effect; nearly all actives have a fitted effect of over 50% in size
HCMV inh – blocks human cytomegalovirus replication; activity change, negative = inhibition, % at 57.5 µM; 410,000 compounds, 4.5% hits; HFF cells, HCMV-luciferase reporter, 72 h; hits give low values; in the data active means activity change below about -60%; inconclusive means no clear call, values can overlap the other calls; inactive means above about -39%
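Two-dose cell screen: HFF monolayers treated with compounds and infected with luciferase-expressing HCMV at 1 PFU/cell, 72 h at 37C, then lysed for luciferase measurement.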
FMDV inh – blocks foot and mouth disease virus; 410,000 compounds, 1.2% hits; Potency, µM (top dose mostly 57.9 µM), inactives show at the highest dose activity change, negative = inhibition, hits mostly inhibitors; AID 1159524; FMDV antiviral cell-based qHTS; calls by dose curve; tested in HEK293T cells; further: read-out not given here; potency means the concentration at half of the fitted maximal effect; nearly all actives have a fitted effect of over 45% in size
* = called active by the depositor; ? = inconclusive; · = no result given; [ ] = remark or other dose. Rows were chosen to be rich in hits. Some 6.2% of all compounds tested hit in one or more screens of this group. On the % scale 0 is the no-effect control and ±100 the full control effect.

SMILES | MARV entry inh | LASV entry inh | HCMV inh | FMDV inh
c1ccc(CNCCCNCCCCNCCCNCc2ccccc2)cc1 | ? | ? | -97.3* | -9.3%
Fc1ccccc1CNC1CN2CCC1CC2 (stereo not given) | 1.2%[46.1 µM] | · | -27.9 | 2.2%
Cc1sc2c(c1C)c(=O)n(-c1ccc(Cl)cc1)c(=O)n2Cc1c(F)cccc1Cl | -22.4%[46.1 µM] | 13.1%[46.1 µM] | 4.4 | -10.1%
Cn1cnc2nc(Cl)nc(Cl)c21 | ? | ? | -71.7* | ?
CC(C)CC(NC(=O)CCCNC(=O)CCC(=O)OC1O[C@H]2OC3(C)CC[C@H]4[C@H](C)CCC(C1C)C24OO3)C(=O)O (stereo not given in full) | ? | ? | -63.1* | 8.5%
O=C(COc1ccccc1)Nc1c(C(=O)N2CCN(c3ccc(F)cc3)CC2)oc2ccccc12 | · | -0.4%[46.1 µM] | -106.9* | 91.6%
O=C(O)c1cccc(N/N=C/c2cccnc2)c1 | ? | ? | 42.6 | 12.6µM*
Cc1nc2ncnn2c(N2CCC(C(=O)NC3CCCC3)CC2)c1Cc1ccccc1 | -21.2% | ? | -0.2 | -28.7%
Fc1ccc(-c2cc(-c3ccccc3)nc(-n3cccn3)n2)cc1 | ? | -12.3%[46.1 µM] | -60.6* | ?
CC(=O)Nc1ccc(C(=O)N2CCCc3ccccc32)cc1 | 29.3% | -0.5% | 25.6 | 7.8%
CN1C(=O)CSc2ccc(NC(=O)N3CCN(c4ccccc4)CC3)cc21 | -11.5%[46.1 µM] | 1.3% | 56.4 | 0.0%
N#CCCn1cc(/C=N/NC(N)=S)c(-c2ccc(Br)cc2)n1 | ? | -1.8%[46.1 µM] | -70.1* | -13.6%
O=C(CN1CCN(c2ccccc2)CC1)Nc1ccccc1Sc1ccccc1 | 4.47µM* | ? | -29.1 | -0.9%
CC12C(=O)OC(=O)C1(C)C1CCC2O1 (stereo not given) | 3.26µM* | 2.91µM* | · | ?
Cc1ccc(S(=O)(=O)N2CCCc3cc(NC(=O)c4ccccc4Cl)ccc32)cc1 | · | -28.4%[46.1 µM] | -23.7 | -3.6%
CSCCC(NC(=O)OCc1ccccc1)C(=O)NC(Cc1c[nH]c2ccccc12)C(=O)O (stereo not given) | · | · | 14.8 | ·
O=c1cc(-c2ccccc2)nc2cc(-c3ccc(F)cc3)[nH]n12 | ? | ? | 44.4 | 21.5%
Cc1ccc(S(=O)(=O)N2CCN(c3ncnc4scc(-c5ccccc5)c34)CC2)cc1 | ? | 11.2µM* | 0.0 | -4.8%
Cc1cc(NC(=O)CS(=O)CC(=O)Nc2c(C)cccc2C)ccc1-n1cnnn1 (stereo not given) | ? | 3.8%[46.1 µM] | 13.7 | 4.3%
O=C1COCc2cc(-c3cccnc3)ccc2N1Cc1ccc2c(c1)OCO2 | · | · | -10.0 | ·
CCc1ccc(NC(=O)CSc2nccn2-c2ccc(F)cc2)cc1 | · | 8.3%[46.1 µM] | -65.7* | 9.3%
Cc1ccccc1NC(=O)C1CCN(c2cc(-c3ccccc3)nc3ncnn23)CC1 | ? | ? | ? | 35.5µM*
CC(C)(O)C1C2OC(=O)C1C1(O)CC3OC34C(=O)OC2C14C (stereo not given) | · | · | -75.8* | -21.1%
Cc1[nH]c(/C=C2/C(=O)Nc3ccc(S(=O)(=O)Cc4c(Cl)cccc4Cl)cc32)c(C)c1C(=O)N1CCCC1CN1CCCC1 (stereo not given) | · | · | · | -29.2%
Cc1ccc(CN(C(=O)Nc2cccc(Cl)c2)c2ccccn2)cc1 | 3.2%[46.1 µM] | -18.8%[46.1 µM] | -17.9 | 16.9%
SMILES | MARV entry inh | LASV entry inh | HCMV inh | FMDV inh
O=[N+]([O-])c1ccc(Nc2ccccc2O)c2nonc12 | · | · | -60.6* | -29.4%
COc1ccc(NC(=O)CSc2nnc3ccc(-c4ccncc4)nn23)cc1 | 7.3%[46.1 µM] | 11.2% | -71.2* | -4.1%
Cc1cccc(C)c1OCC(O)CN1CCC(CN2C(=O)c3cccc4cccc(c34)C2=O)CC1 (stereo not given) | ? | ? | 3.3 | 22.4µM*
O=C(CCl)Nc1ccccc1Sc1ccc(Cl)cc1 | 23.1µM* | ? | -103.1* | 31.6µM*
O=C(NN=C1CCCC1)c1[nH]c2ccc(Cl)cc2c1-c1ccccc1 | ? | ? | -92.1* | -10.4%
COc1ccc(-c2cc(N3CCCC3)n3ncnc3n2)cc1 | -22.4%[46.1 µM] | -11.2% | -97.5* | ?
COc1cccc(CNC(=O)c2c(OC)cc(=O)n3c2CCN(C(=O)c2ccc(C)s2)CC3)c1 | · | · | · | -7.4%
C=Cn1ccnc1P(=S)(c1ccc(Cl)cc1)c1nccn1C=C | -1.8%[46.1 µM] | 18.8%[46.1 µM] | -75.9* | -7.6%
COc1ccc(NC(=S)NC(NC(=O)CF)C(Cl)(Cl)Cl)cc1[N+](=O)[O-] (stereo not given) | · | · | 10.5 | -3.0%
CCNC(=O)c1c(NC(=O)Cc2coc3ccc(CC)cc23)sc2c1CCCC2 | ? | 0.6%[46.1 µM] | -2.1 | -13.1%
Cc1ccc(NC(=O)c2ccccc2Cl)cc1-n1cnnn1 | ? | 14.9% | -28.5 | 9.8%
COC(=O)[C@H](Cc1ccccc1)N(Cc1ccccc1)S(=O)(=O)N(Cc1ccccc1)[C@@H](Cc1ccccc1)C(=O)OC | · | · | -96.4* | ?
COc1cc(C(=O)OCc2cc(=O)c(O)co2)ccc1OC(F)F | ? | 14.4%[46.1 µM] | -28.3 | -6.5%
COc1ccc(-c2n[nH]c(=S)n2/N=C/C=C\c2ccccc2OC)cc1 | -21.0% | ? | -0.6 | 9.8%
CCN(CC)S(=O)(=O)c1ccc2c(c1)N(CC(=O)N1CCN(c3cccc(C)c3)C(C)C1)C(=O)CO2 (stereo not given) | · | -1.9%[46.1 µM] | -9.3 | -22.2%
CCOc1ccccc1NC(=O)c1sc2nc(-c3ccc(OC)cc3)ccc2c1N | ? | ? | -94.9* | 39.7%
O=C1[C@@H]2[C@H]3[C@H](O)[C@H](O)CC(=NOC[C@@H](O)COCc4ccco4)[C@@H]3CC[C@H]2C(=O)N1C1CCCCC1 | -22.0%[14.2 µM] | · | · | ·
CCc1ccccc1N(CC)C(=O)Cn1nc(Cc2ccncc2)c2ccccc2c1=O | ? | -6.1%[46.1 µM] | -71.7* | -9.6%
O=C(COc1ccc(Cl)cc1)NCC(c1ccco1)S(=O)(=O)c1ccc(F)cc1 (stereo not given) | · | -27.0%[46.1 µM] | -14.7 | -25.0%
COc1ccc(OC)c(CCNC(=O)c2cc3c(-c4ccccc4F)nn(C)c3s2)c1 | ? | ? | -89.9* | ?
Cc1cccc(N2CCN(C(=O)CCc3nnc4n(CC(C)C)c(=O)c5ccccc5n34)CC2)c1C | 21.4%[46.1 µM] | · | 56.0 | ?
CCN1/C(=C/C(C)=C/c2sc3ccccc3[n+]2CC)Sc2ccccc21 | 1.58µM* | 1.12µM* | -99.9* | 10µM*
CCNC(=O)CC1C(=O)N(C)C(=S)N1NC(=O)c1ccc(Cl)cc1 (stereo not given) | 3.9% | -8.4% | -18.7 | -2.9%
Cc1ccc(Cn2c(C(=O)O)c(CNC3CCCCC3)c3ccc(C)cc32)cc1 | · | -1.0%[46.1 µM] | 32.4 | 51.4%
O=C(OCc1cn([C@H]2C[C@H](c3ccccc3)N(C(=O)C3CCCCC3)C[C@H]2O)nn1)c1ccccc1 | · | 0.0%[46.1 µM] | · | ·
SMILES | MARV entry inh | LASV entry inh | HCMV inh | FMDV inh
O=C(NCc1ccccc1F)C1CCN(Cc2cc3ccccc3n2Cc2cccc(Cl)c2)CC1 | · | ? | 2.4 | -17.5%
CCN1C(=O)c2ccccc2Sc2ccc(NC(=O)c3ccc(Cl)cc3)cc21 | · | 18.1%[46.1 µM] | 12.1 | -16.0%
CC(=O)c1ccc(OCC(O)CN2CCN(CC(O)COc3ccc(C(C)=O)cc3)CC2)cc1 (stereo not given) | ? | 1.4% | 22.0 | -25.9%
COC(=O)C12CC3=CCC4C(=O)N(c5ccccc5)C(=O)C4C3Cc3ccccc3[C@H]1CNC2=O (stereo not given in full) | 5.1%[14.2 µM] | · | · | ·
COc1ccc2c(c1)c(N1CCCC1=O)c(C(=O)Nc1ccc(Cl)cc1C)n2C | · | -23.7%[46.1 µM] | 2.8 | -25.3%
CCOC(=O)c1cnc2ccc(OC)cc2c1NCc1ccccc1 | ? | 25.3% | -16.2 | -6.8%
CCOC(=O)C1=CCN(S(=O)(=O)c2ccc(F)cc2)C1c1cccc(Cl)c1 (stereo not given) | · | · | -23.8 | -23.9%
Cc1ccc(S(=O)(=O)N2CCN(c3ncnc4scc(-c5ccc(F)cc5)c34)CC2)cc1 | ? | -22.6% | -12.4 | ?
